Values joined by “and” are separate entries in the source; they are usually repeats but may differ in a detail not shown here. Equal entries are not always repeated. Active and inactive are the calls of the source.

Experiment [1] in a line: E. coli DRC41 culture turbidity changes, primary screen, E. coli filamentation inducer project, strain DRC41, OD650, 48 h (AID 1152).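 Note: E. coli MC1000 strain DRC41 lacking acrAB efflux pump and sulA.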 The following applies: E. coli DRC41 (acrAB sulA), higher = more signal, called active from +8 up or from −8 down.
A short description of experiment [2]: small-molecule binders of probe aLefty1, primary screen, biochemical, small-molecule microarray, 635/667 nm fluorescence (AID 1153).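 Note: score merges spot fluorescence with signal-to-noise ratio from the scanned slide images.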 The following applies: higher = more signal.
Experiment [3] in a line: PSAC antagonists in infected red cells, primary screen, cell-based, P. falciparum Indochina, OD700, 1 h (AID 1154). The conditions noted are these: P. falciparum Indochina infected RBC osmotic lysis, higher = more signal, called active from +8 up or from −8 down.
The nature of experiment [4]: PSAC antagonists in infected red cells, primary screen, cell-based, P. falciparum Indochina, OD700, 2 h (AID 1155).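 Note: lysis reports solute entry through the parasite surface anion channel PSAC; channel blockers reduce lysis of infected cells.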 The conditions noted are these: P. falciparum Indochina infected erythrocytes, osmotic lysis OD700; higher = more signal, called active from +8 up or from −8 down.
A short description of experiment [5]: osmotic lysis modulators in infected erythrocytes, primary screen, PSAC antagonist project, cell-based, P. falciparum Indochina, OD700, 3 h (AID 1156). The following applies: higher = more signal, called active from +8 up or from −8 down.
Experiment [6] is described as follows: PSAC antagonists in infected red cells, primary screen, cell-based, P. falciparum Indochina, OD700, 18 h (AID 1157). The conditions noted are these: P. falciparum Indochina infected erythrocytes, osmotic lysis OD700, 18 h; higher = more signal, called active from +8 up or from −8 down.
The nature of experiment [7]: modulators of S6 phosphorylation in cells, primary screen, cell-based, A549, cytoblot, luminescence, serum-stimulated (AID 1158).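 Note: serum-stimulated A549 lung adenocarcinoma cells; signal is phosphorylated S6 detected by cytoblot immunostaining with HRP secondary.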 The following applies: A549 phospho-S6 cytoblot, 5 h, higher = more signal.
The target of experiment [8] is NADPH oxidase 2 (Homo sapiens) (UniProt P04839). Description: NOX2-dependent H2O2 signal modulators, primary screen, NOX inhibitor project, cell-based, HEK293-NOX2, PMA-stimulated, Amplex Red fluorescence (AID 1159). Note: test concentration not given here. The conditions noted are these: 45 min, higher = more signal, called active from +8 up or from −8 down.
Sequence of NADPH oxidase 2 (Homo sapiens) (P04839 whole entry, looked up): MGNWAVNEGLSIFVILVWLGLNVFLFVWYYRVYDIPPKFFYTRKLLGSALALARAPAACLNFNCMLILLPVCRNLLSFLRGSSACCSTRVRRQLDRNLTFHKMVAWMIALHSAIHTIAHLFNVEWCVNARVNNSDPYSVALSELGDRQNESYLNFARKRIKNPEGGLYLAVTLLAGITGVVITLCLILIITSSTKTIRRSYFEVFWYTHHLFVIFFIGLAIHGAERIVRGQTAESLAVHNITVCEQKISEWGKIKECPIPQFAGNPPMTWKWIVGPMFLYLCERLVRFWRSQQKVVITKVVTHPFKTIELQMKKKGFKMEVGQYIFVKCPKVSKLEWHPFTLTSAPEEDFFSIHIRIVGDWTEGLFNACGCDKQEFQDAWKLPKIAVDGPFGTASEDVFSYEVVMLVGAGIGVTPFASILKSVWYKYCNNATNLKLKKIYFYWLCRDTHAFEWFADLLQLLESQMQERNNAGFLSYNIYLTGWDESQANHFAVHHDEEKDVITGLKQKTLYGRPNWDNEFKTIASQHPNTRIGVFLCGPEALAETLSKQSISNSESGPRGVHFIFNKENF
Experiment [9] has as its target NADPH oxidase 4 (Homo sapiens) (UniProt Q9NPH5). Description: NOX4-dependent H2O2 signal modulators, primary screen, NOX inhibitor project, cell-based, HEK293-NOX4, tetracycline-induced, Amplex Red fluorescence (AID 1160). The conditions noted are these: 45 min, higher = more signal, called active from +8 up or from −8 down.
In experiment [10] the target is NADPH oxidase 5 (Homo sapiens) (UniProt Q96PH1). Description: NOX5-dependent H2O2 signal modulators, primary screen, NOX inhibitor project, cell-based, HEK293-NOX5, Amplex Red fluorescence (AID 1161). The conditions noted are these: HEK293-NOX5, ionomycin, 45 min, higher = more signal.
Sequence of NADPH oxidase 5 (Homo sapiens) (Q96PH1 whole entry, looked up): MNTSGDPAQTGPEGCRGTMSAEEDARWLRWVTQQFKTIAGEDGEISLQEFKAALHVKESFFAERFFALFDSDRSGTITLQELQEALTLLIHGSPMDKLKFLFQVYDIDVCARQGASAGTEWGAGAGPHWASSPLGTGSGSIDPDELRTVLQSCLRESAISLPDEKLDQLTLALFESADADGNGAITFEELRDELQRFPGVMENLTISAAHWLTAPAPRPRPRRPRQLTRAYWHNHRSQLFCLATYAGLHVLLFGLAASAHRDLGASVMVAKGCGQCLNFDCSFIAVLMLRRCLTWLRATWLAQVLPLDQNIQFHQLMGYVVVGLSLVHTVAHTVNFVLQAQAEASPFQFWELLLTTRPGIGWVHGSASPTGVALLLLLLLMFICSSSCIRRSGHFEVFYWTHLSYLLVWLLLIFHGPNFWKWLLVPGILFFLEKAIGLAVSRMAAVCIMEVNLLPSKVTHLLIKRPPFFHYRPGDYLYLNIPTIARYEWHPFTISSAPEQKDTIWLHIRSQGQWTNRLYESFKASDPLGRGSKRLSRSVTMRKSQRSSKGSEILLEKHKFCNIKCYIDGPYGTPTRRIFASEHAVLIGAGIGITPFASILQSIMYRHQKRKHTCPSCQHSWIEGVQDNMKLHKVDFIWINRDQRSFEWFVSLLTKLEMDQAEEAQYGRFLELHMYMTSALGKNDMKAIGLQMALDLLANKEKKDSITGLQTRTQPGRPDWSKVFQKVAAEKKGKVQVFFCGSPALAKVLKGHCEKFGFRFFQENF

Sequence of NADPH oxidase 4 (Homo sapiens) (Q9NPH5 whole entry, looked up): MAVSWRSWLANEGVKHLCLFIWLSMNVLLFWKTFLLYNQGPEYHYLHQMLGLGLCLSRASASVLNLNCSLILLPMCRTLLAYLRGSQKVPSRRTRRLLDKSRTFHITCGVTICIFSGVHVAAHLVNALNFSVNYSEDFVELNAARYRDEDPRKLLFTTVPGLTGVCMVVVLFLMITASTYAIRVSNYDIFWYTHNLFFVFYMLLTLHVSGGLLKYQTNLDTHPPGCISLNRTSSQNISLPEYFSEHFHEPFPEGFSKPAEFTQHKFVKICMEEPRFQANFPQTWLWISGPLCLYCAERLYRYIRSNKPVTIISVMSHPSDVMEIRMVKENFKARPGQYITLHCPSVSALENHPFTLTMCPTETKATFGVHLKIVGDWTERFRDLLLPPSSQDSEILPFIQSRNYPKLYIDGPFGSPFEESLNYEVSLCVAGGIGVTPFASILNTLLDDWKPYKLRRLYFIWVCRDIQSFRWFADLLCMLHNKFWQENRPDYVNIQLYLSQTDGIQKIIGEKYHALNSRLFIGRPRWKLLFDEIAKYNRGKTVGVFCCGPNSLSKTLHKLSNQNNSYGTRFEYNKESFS

As to `CCOC(=O)C[C@H]1[C@H](OC(=O)c2ccccc2-c2ccccc2)[C@@H](NC(=O)c2ccccc2)c2cc(OCCCO)ccc2N1C(=O)c1ccc2ccccc2n1`, the z-score in experiment [1] is 0.869 (inactive) and -0.664 (inactive); in [3], 5.24 (inactive) and 2.8 (inactive); in [4], 0.709 (inactive) and 0.295 (inactive); in experiment [5], 0.195 (inactive) and -0.416 (inactive); in experiment [6], 0.353 (inactive) and 0.188 (inactive); in experiment [7] it was 0.649 and -0.172. Further, the z-score in experiment [8] was -0.556 (inactive) and -1.18 (inactive); in experiment [9] it was 0.848 (inactive) and 0.921 (inactive); in experiment [10], 2.2 and 0.732. Moreover, in experiment [2], the composite z-score is 0.126 and 0.341.
For the compound `CCN1C(=O)[C@H]2[C@H]3[C@H](O)[C@H](O)CC(=NOC)[C@@H]3CC[C@H]2C1=O`, the z-score in experiment [1] is -0.589 (inactive); in experiment [3], 0.637 (inactive); in experiment [4] it was 0.628 (inactive); in experiment [5], 0.47 (inactive); in [6], 0.269 (inactive); in experiment [7], 0.815. The z-score in experiment [8] was -0.0884 (inactive); in experiment [9], 0.545 (inactive); in [10], -0.274. In [2], the composite z-score was -0.0654.
On to `C=C(C)C(=O)OC[C@@H]1CN2[C@@H](CC[C@@H](C)[C@@H]2c2ccc(Br)cc2)C(=O)O1`, for which the z-score in [1] is -0.181 (inactive); in experiment [3] it was 1.51 (inactive); in [4], 0.0995 (inactive); in experiment [5], 0.289 (inactive); in experiment [6] it was 0.294 (inactive); in experiment [7], 0.525. The z-score in experiment [8] is -0.29 (inactive); in experiment [9], 1 (inactive); in experiment [10] it was 0.481. The composite z-score in experiment [2] is 0.218.
As for `COC(=O)C1=C(C)N(Cc2ccccc2)[C@]23O[C@](C(=O)OC)(C(=O)N2[C@@H]1c1ccccc1)[C@H]1CCCC(=O)[C@H]13`, the z-score in experiment [1] was 0.0211 (inactive) and -0.587 (inactive); in experiment [3] it was 1.12 (inactive) and 0.466 (inactive); in experiment [4], 0.314 (inactive) and 0.0982 (inactive); in [5], 0.0988 (inactive) and 0.882 (inactive); in experiment [6] it was 0.0037 (inactive) and -1.37 (inactive); in [7] it was -0.0731 and 2.28. The z-score was -2.97 (inactive) and -0.233 (inactive) in experiment [8]; 0.743 (inactive) and 0.178 (inactive) in experiment [9]; 0.244 and -0.624 in experiment [10]. The composite z-score in experiment [2] is -0.0559 and 0.101.
Take `CN1C(=O)C2CC=C([C@H]3Oc4ccccc4S(=O)(=O)N4CCC[C@@H]34)CC2C1=O` (stereo not given in full): the z-score in [1] was -0.92 (inactive) and -0.225 (inactive); in experiment [3], 0.35 (inactive) and 0.829 (inactive); in [4], 0.542 (inactive) and 0.41 (inactive); in experiment [5], -0.0363 (inactive) and 0.15 (inactive); in experiment [6], 0.354 (inactive) and 0.133 (inactive); in experiment [7], -0.395 and -0.53. The z-score in experiment [8] was 0.514 (inactive) and -0.289 (inactive); in experiment [9], -1.36 (inactive) and -1.47 (inactive); in experiment [10] it was -1.31 and -1.46. In [2], the composite z-score is -0.186 and -0.193.
With `C=CCN(C(=O)C1N(c2c(Cl)cccc2CO)C(=O)C2C(C(=O)O)C3C=CC21O3)C(C)(C)C` (stereo not given), the z-score was 1.66 (inactive) and 1.99 (inactive) in experiment [1]; 1.77 (inactive) and -0.973 (inactive) in experiment [3]; 0.821 (inactive) and -1.1 (inactive) in [4]; 1.03 (inactive) and -0.229 (inactive) in experiment [5]; 0.604 (inactive) and -1.54 (inactive) in [6]; 0.442 and 1.04 in experiment [7]. The z-score is 0.961 (inactive) and 0.116 (inactive) in [8]; -0.288 (inactive) and -0.645 (inactive) in [9]; 0.788 and -0.335 in [10]. Besides, the composite z-score in experiment [2] is -0.945 and -0.0547.
Consider `C=CCN1C(=O)[C@]2(O[C@H](CCn3cc(CCO)nn3)[C@@H]([Si](C)(C)c3ccc(OC)cc3)[C@@H]2C)c2cc(N3C(=O)c4cccc5cccc3c45)ccc21`, for which the z-score is 0.833 (inactive) and -0.342 (inactive) in experiment [1]; 24.1 (active) in [3]; 9.07 (active) and 8.54 (active) in experiment [4]; -0.152 (inactive) and -1.17 (inactive) in experiment [5]; 2.04 (inactive) and 1.7 (inactive) in [6]; 1.04 and 0.347 in [7]. For the same compound, the z-score in experiment [8] was 0.823 (inactive) and 1.03 (inactive); in experiment [9], 0.265 (inactive) and 0.624 (inactive); in experiment [10], -0.371 and -0.152. Further, in experiment [2], the composite z-score is -0.0536 and 0.188.
On to `Cc1ccc(S(=O)(=O)N[C@@H]2COC(=O)CC=C[C@@H](C)[C@@H]3C=C[C@H](O)[C@@H](COC(=O)CC=C[C@H]2C)O3)cc1`, for which the z-score in [1] was -0.134 (inactive) and -0.835 (inactive); in experiment [3] it was -0.178 (inactive) and -0.723 (inactive); in [4] it was -0.377 (inactive) and -1.3 (inactive); in [5] it was -0.603 (inactive) and 1.03 (inactive); in experiment [6], 0.035 (inactive) and -1.47 (inactive); in experiment [7] it was 0.116 and 1.08. Further, the z-score in [8] was -2.15 (inactive) and -1.22 (inactive); in experiment [9], 0.427 (inactive) and -1.36 (inactive); in experiment [10] it was 0.353 and -2.6. The composite z-score in experiment [2] was -0.217 and 0.0658.

For the origin of these results see PubChem BioAssay.
